Data published in PubChem BioAssay (Tox21).
Records with an inconclusive call do not appear. Activity calls are given as the source filed them. Unless noted, the call rests on the fitted dose curve; in most records, active means well fitted curve in the direction sought with a large enough effect in the repeat runs; inconclusive means weak or mixed curves; inactive means no such curve, though single readings can be large; an effect the other way counts as inactive or inconclusive.

Legend:
[1] = qHTS assay to test for compound auto fluorescence at 535 nm (green) in HEK293 cells (AID 720680)
[2] = qHTS assay to test for compound auto fluorescence at 460 nm (blue) in HEK293 cell free culture (AID 720681)
Summary of the method: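 Blue fluorescence (Ex 405/Em 460 nm, triamterene-equivalent) was read immediately after pin transfer of compound or DMSO into medium (DMEM, 10% FBS) without cells.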

[3] = qHTS assay to test for compound auto fluorescence at 535 nm (green) in HEK293 cell free culture (AID 720682)
Summary of the method: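 Fluorescein serves as the green reference fluorophore; each compound's intrinsic emission at 535 nm (excitation 485 nm) is reported as an equivalent amount of that dye, measured in serum-containing DMEM without cells.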

[4] = qHTS assay to test for compound auto fluorescence at 590 nm (red) in HEK293 cell free culture (AID 720683)
Summary of the method: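 Red-channel autofluorescence of compounds in culture medium (DMEM, 10% FBS), no cells, measured at 540/590 nm. Rose Bengal sodium is the reference fluorophore for equivalence.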

[5] = qHTS assay to test for compound auto fluorescence at 590 nm (red) in HepG2 cell free culture (AID 720684)
Summary of the method: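 Plate contents were MEM with 10% FBS plus test compound or DMSO, no cells. Fluorescence was recorded with 540 nm excitation and 590 nm emission.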

[6] = qHTS assay to test for compound auto fluorescence at 460 nm (blue) in HepG2 cell free culture (AID 720685)
Summary of the method: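 Compound (23 nL) or DMSO pinned into cell-free MEM with 10% FBS; blue fluorescence read at 405/460 nm excitation/emission, expressed as auto-fluorescence equivalency to triamterene.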

[7] = qHTS assay to test for compound auto fluorescence at 535 nm (green) in HepG2 cell free culture (AID 720686)
[8] = qHTS assay to test for compound auto fluorescence at 460 nm (blue) in HepG2 cells (AID 720687)
Summary of the method: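 Blue-channel autofluorescence (Ex/Em 405/460 nm, triamterene-equivalent) was measured after 1 hr compound exposure at 37 C, 5% CO2. Cells were HepG2, plated overnight at 37 C in MEM plus 10% FBS.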

[9] = target: Glucocorticoid receptor (Homo sapiens) (UniProt P04150); assay: qHTS assay to identify small molecule agonists of the glucocorticoid receptor (GR) signaling pathway (AID 720691; active means well fitted activation curve with a large enough effect in the signal ratio in the repeat runs, not every such curve was filed as active; the % refers to the signal ratio); conditions: GR-bla HeLa, beta-lactamase reporter ratio, 18 h; activation: at 62.4 µM (top of the series)
Sequence of Glucocorticoid receptor (Homo sapiens) (P04150 whole entry, looked up): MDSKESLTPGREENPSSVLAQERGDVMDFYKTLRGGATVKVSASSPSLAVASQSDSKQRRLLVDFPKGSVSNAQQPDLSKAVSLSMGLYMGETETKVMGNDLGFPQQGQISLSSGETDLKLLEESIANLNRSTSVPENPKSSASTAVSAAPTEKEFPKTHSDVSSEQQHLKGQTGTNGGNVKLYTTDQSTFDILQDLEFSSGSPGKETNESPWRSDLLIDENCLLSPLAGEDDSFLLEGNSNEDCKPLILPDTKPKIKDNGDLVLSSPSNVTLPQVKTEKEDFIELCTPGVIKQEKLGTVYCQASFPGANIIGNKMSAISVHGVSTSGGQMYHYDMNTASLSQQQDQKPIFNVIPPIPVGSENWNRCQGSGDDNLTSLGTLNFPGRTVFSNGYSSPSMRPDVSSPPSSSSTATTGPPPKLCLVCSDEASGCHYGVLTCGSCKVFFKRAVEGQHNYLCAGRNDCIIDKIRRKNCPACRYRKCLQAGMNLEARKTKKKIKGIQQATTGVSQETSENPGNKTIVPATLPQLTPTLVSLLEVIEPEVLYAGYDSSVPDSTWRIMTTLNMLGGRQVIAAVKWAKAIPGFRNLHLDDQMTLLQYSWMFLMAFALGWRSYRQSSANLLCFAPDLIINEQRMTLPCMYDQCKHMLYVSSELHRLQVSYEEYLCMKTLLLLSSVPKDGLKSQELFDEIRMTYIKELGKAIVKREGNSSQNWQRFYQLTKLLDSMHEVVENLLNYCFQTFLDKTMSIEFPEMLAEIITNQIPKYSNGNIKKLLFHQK
Summary of the method: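 Beta-lactamase reporter activity, read as fluorescence intensity, was measured in GR-bla HeLa cells exposed to compounds for 18 h at 37 C and then loaded with LiveBLAzer B/G FRET substrate for 2 h at room temperature.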

[10] = qHTS assay to identify small molecule antagonists of the glucocorticoid receptor (GR) signaling pathway - cell viability counter screen (AID 720693); further: nearly all actives have a fitted effect of over 55% in size
[11] = qHTS assay for identifying genotoxic compounds that show differential cytotoxicity against isogenic chicken DT40 cell lines with known DNA damage response pathways - wild type cell line (AID 743012); further: nearly all actives have a fitted effect of over 60% in size; further: potency means the concentration at half of the fitted maximal effect
Summary of the method: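 Quantitative HTS on parental DT40 cells: 40 h compound treatment at 37 C/5% CO2, with viability then determined by CellTiter-Glo luminescence. Values serve as the DNA repair-proficient reference for differential cytotoxicity.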

[12] = qHTS assay for identifying genotoxic compounds that show differential cytotoxicity against isogenic chicken DT40 cell lines with known DNA damage response pathways - Rev3 mutant cell line (AID 743014); further: nearly all actives have a fitted effect of over 55% in size; further: potency means the concentration at half of the fitted maximal effect
[13] = qHTS assay for identifying genotoxic compounds that show differential cytotoxicity against isogenic chicken DT40 cell lines with known DNA damage response pathways - Rad54/Ku70 mutant cell line (AID 743015); further: nearly all actives have a fitted effect of over 60% in size; further: potency means the concentration at half of the fitted maximal effect
[14] = qHTS assay to identify small molecule antagonists of the androgen receptor (AR) signaling pathway - cell viability counter screen (AID 743033; further: nearly all actives have a fitted effect of over 45% in size; further: potency means the concentration at half of the fitted maximal effect)
[15] = qHTS assay to identify small molecule antagonists of the androgen receptor (AR) signaling pathway using the MDA cell line - cell viability counter screen (AID 743041; further: nearly all actives have a fitted effect of over 45% in size; further: potency means the concentration at half of the fitted maximal effect)
Summary of the method: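 R1881-driven MDA-kb2 AR-luc cells, 3,000/well, were dosed with library compounds for 16 h; cell health came from CellTiter-Fluor fluorescence in the reporter wells.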

[16] = target: Androgen receptor (Homo sapiens) (UniProt P10275); assay: qHTS assay to identify small molecule agonists of the androgen receptor (AR) signaling pathway (AID 743036; active means well fitted activation curve with a large enough effect in the signal ratio in the repeat runs, with a control signal flat, not every such curve was filed as active; the % refers to the signal ratio)
Sequence of Androgen receptor (Homo sapiens) (P10275 whole entry, looked up): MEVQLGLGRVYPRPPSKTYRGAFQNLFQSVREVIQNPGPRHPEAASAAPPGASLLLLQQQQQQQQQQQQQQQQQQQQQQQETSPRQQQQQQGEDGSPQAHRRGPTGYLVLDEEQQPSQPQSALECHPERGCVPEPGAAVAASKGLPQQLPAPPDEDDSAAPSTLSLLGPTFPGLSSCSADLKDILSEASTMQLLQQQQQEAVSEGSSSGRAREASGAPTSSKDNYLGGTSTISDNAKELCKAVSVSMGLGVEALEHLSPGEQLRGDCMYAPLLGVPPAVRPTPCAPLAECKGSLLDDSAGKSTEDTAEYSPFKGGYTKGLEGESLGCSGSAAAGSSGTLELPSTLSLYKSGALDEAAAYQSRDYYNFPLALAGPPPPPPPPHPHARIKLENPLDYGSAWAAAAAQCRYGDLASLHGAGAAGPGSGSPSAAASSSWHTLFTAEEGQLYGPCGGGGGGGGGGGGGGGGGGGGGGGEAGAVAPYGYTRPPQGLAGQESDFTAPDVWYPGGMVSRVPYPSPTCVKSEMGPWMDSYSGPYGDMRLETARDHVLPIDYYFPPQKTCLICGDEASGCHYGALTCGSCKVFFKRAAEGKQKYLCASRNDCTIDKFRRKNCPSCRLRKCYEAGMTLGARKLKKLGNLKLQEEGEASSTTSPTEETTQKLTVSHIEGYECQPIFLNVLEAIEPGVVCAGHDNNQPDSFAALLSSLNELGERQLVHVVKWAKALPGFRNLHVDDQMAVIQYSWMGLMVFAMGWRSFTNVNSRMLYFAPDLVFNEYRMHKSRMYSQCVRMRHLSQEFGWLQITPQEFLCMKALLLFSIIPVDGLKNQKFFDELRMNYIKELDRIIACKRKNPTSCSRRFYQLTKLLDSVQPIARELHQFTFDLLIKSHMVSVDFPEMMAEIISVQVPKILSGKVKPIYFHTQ
Summary of the method: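 Fluorescence from a beta-lactamase FRET substrate served as read-out in AR-UAS-bla GripTite HEK293 cells. Cells were treated with DMSO-dissolved compounds for 16 h at 37C, then with LiveBLAzer B/G substrate for 2 h at room temperature.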

[17] = target: Androgen receptor (Homo sapiens) (UniProt P10275); assay: qHTS assay to identify small molecule agonists of the androgen receptor (AR) signaling pathway using the MDA cell line (AID 743040; further: nearly all actives have a fitted effect of over 20% in size)
Summary of the method: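 After a 5 h incubation at 37C and 0% CO2, MDA-kb2 reporter cells were dosed with compounds in DMSO and kept 16 h under the same conditions. Luciferase activity was then read as luminescence with ONE-Glo.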

[18] = target: Androgen receptor (Homo sapiens) (UniProt P10275); assay: qHTS assay to identify small molecule antagonists of the androgen receptor (AR) signaling pathway (AID 743035; active means well fitted inhibition curve with a large enough effect in the signal ratio in the repeat runs, not every such curve was filed as active; the % refers to the signal ratio)
Summary of the method: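 Cell line: GeneBLAzer AR-UAS-bla GripTite (HEK293). Stimulus: R1881 added after compound. Exposure: 16 h, 37C, 5% CO2. Readout: LiveBLAzer B/G FRET fluorescence after 2 h at room temperature.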

[19] = target: Glucocorticoid receptor (Homo sapiens) (UniProt P04150); assay: qHTS assay to identify small molecule antagonists of the glucocorticoid receptor (GR) signaling pathway (AID 720692; active means well fitted inhibition curve with a large enough effect in the signal ratio in the repeat runs, not every such curve was filed as active; the % refers to the signal ratio; further: potency means the concentration at half of the fitted maximal effect)
Summary of the method: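 Fluorescence from cleaved LiveBLAzer B/G FRET substrate reports GRE-driven beta-lactamase in HeLa cells; compounds are tested against 5 nM dexamethasone (final) over 18 h at 37 C, substrate incubation 2 h at room temperature.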

Measured: Potency

On1ccccc1=S
active: [11] 215 nM | [12] 215 nM | [13] 215 nM | [14] 385 nM | [15] 959 nM
not listed: [16] | [17] | [18] | [19]
inactive: all other assays above

CCCCCCCCS(=O)C(C)Cc1ccc2c(c1)OCO2 (configuration not stated)
active: [12] 69900 nM | [13] 69900 nM
not listed: [10] | [11] | [14] | [15] | [18] | [19]
inactive: all other assays above

ON=C1CCCC1
not listed: [10] | [19]
inactive: all other assays above

CNC(=O)c1ccccc1
not listed: [16] | [17] | [18] | [19]
inactive: all other assays above

CCCCC(CC)COP(=O)(O)OCC(CC)CCCC (configuration not stated)
active: [19] 49100 nM
not listed: [9] | [10] | [11] | [13] | [16] | [17] | [18]
inactive: all other assays above

O=C(c1ccc(F)cc1)C1CCN(CCn2c(=O)[nH]c3ccccc3c2=O)CC1
not listed: [11] | [12] | [13] | [16] | [18] | [19]
inactive: all other assays above

C/C=C(\C)C(=O)OCc1ccccc1
not listed: [11] | [12] | [13] | [16] | [17] | [18] | [19]
inactive: all other assays above

Cn1cc(C(=O)[C@@H]2CCc3nc[nH]c3C2)c2ccccc21
not listed: [16] | [17] | [18] | [19]
inactive: all other assays above
